Experimental data as given in the supplement of paper PMC10849652.
Targets with a hit are over-represented here; the source holds about 7,900 in all. About 0.6% of all pairs of compound and target were hits. A number with no mark means an inactive call.

Tests used:
Assay in all cases: log2 fold change, soluble protein after heating vs DMSO (PISA); higher = thermal stabilisation; K562 cells, 10 uM, 30 min; active = over 0.2 and 3.5 SD of the protein, either way, in both replicates (recomputed)
[1] = compound: COC1=CC=C(C=C1)CN2C=CC3=C2C=C(C=C3)C(=O)NO
Outline: (§1)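 K562 cells (2×10^6 cells/mL) were treated with 10 μM compound for 30 min, and aliquots were heated for 3 min over 48°C-58°C. Pooled aliquots were extracted in PBS with 0.5% NP-40 at 4°C, and the supernatant after 21,000xg for 90 min was measured by TMTpro 16plex LC-MS/MS with channel sums equalised. Reported thermal stability, relative to control samples and from duplicates, is a log2 fold change.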

filanesib = compound: CON(C)C(=O)N1N=C(c2cc(F)ccc2F)S[C@@]1(CCCN)c1ccccc1 [filanesib]
Outline: as §1

zotarolimus = compound: CO[C@H]1C[C@@H]2CC[C@@H](C)[C@@](O)(O2)C(=O)C(=O)N2CCCC[C@H]2C(=O)O[C@H]([C@H](C)C[C@@H]2CC[C@H](n3cnnn3)[C@H](OC)C2)CC(=O)[C@H](C)/C=C(\C)[C@@H](O)[C@@H](OC)C(=O)[C@H](C)C[C@H](C)/C=C/C=C/C=C/1C [zotarolimus]
Outline: as §1

idasanutlin = compound: COc1cc(C(=O)O)ccc1NC(=O)[C@@H]1N[C@@H](CC(C)(C)C)[C@](C#N)(c2ccc(Cl)cc2F)[C@H]1c1cccc(Cl)c1F [idasanutlin]
Outline: as §1

alisertib = compound: COc1cc(Nc2ncc3c(n2)-c2ccc(Cl)cc2C(c2c(F)cccc2OC)=NC3)ccc1C(=O)O [alisertib]
Outline: as §1

[2] = compound: COc1cc2nc(-c3cc(F)ccc3O)nc(N[C@@H]3CNC[C@H]3C(C)(C)O)c2cc1OC
Outline: as §1

gefitinib = compound: COc1cc2ncnc(Nc3ccc(F)c(Cl)c3)c2cc1OCCCN1CCOCC1 [gefitinib]
Outline: as §1

[3] = compound: COc1cccc2cc(-c3nc([C@H]4CC[C@H](C(=O)O)CC4)n4ncnc(N)c34)[nH]c12
Outline: as §1

lapatinib = compound: CS(=O)(=O)CCNCc1ccc(-c2ccc3ncnc(Nc4ccc(OCc5cccc(F)c5)c(Cl)c4)c3c2)o1 [lapatinib]
Outline: as §1

pictilisib = compound: CS(=O)(=O)N1CCN(Cc2cc3nc(-c4cccc5[nH]ncc45)nc(N4CCOCC4)c3s2)CC1 [pictilisib]
Outline: as §1

[4] = compound: CS(=O)(=O)c1ccc(-c2cnc(N)c(C(=O)Nc3ccccc3)n2)cc1
Outline: as §1

crizotinib = compound: C[C@@H](Oc1cc(-c2cnn(C3CCNCC3)c2)cnc1N)c1c(Cl)ccc(F)c1Cl [crizotinib]
Outline: as §1

[5] = compound: C[C@@H]1COCCN1C2=NC(=NC(=C2)C3(CC3)S(=O)(=O)C)C4=C5C=CNC5=CC=C4
Outline: as §1

[6] = compound: C[C@H](C1=CC=C(C=C1)C(=O)NC2=C3C=CNC3=NC=C2)N
Outline: as §1

duvelisib = compound: C[C@H](Nc1ncnc2nc[nH]c12)c1cc2cccc(Cl)c2c(=O)n1-c1ccccc1 [duvelisib]
Outline: as §1

gandotinib = compound: Cc1cc(Nc2cc(CN3CCOCC3)c3nc(C)c(Cc4ccc(Cl)cc4F)n3n2)n[nH]1 [gandotinib]
Outline: as §1

tozasertib = compound: Cc1cc(Nc2cc(N3CCN(C)CC3)nc(Sc3ccc(NC(=O)C4CC4)cc3)n2)n[nH]1 [tozasertib]
Outline: as §1

[7] = compound: Cc1cc(SCc2sc(-c3ccc(C(F)(F)F)cc3)nc2C)ccc1OCC(=O)O
Outline: as §1

doramapimod = compound: Cc1ccc(-n2nc(C(C)(C)C)cc2NC(=O)Nc2ccc(OCCN3CCOCC3)c3ccccc23)cc1 [doramapimod]
Outline: as §1

ispinesib = compound: Cc1ccc(C(=O)N(CCCN)[C@@H](c2nc3cc(Cl)ccc3c(=O)n2Cc2ccccc2)C(C)C)cc1 [ispinesib]
Outline: as §1

Sequence of UniProt Q5JTZ9 (Q5JTZ9 whole entry, looked up): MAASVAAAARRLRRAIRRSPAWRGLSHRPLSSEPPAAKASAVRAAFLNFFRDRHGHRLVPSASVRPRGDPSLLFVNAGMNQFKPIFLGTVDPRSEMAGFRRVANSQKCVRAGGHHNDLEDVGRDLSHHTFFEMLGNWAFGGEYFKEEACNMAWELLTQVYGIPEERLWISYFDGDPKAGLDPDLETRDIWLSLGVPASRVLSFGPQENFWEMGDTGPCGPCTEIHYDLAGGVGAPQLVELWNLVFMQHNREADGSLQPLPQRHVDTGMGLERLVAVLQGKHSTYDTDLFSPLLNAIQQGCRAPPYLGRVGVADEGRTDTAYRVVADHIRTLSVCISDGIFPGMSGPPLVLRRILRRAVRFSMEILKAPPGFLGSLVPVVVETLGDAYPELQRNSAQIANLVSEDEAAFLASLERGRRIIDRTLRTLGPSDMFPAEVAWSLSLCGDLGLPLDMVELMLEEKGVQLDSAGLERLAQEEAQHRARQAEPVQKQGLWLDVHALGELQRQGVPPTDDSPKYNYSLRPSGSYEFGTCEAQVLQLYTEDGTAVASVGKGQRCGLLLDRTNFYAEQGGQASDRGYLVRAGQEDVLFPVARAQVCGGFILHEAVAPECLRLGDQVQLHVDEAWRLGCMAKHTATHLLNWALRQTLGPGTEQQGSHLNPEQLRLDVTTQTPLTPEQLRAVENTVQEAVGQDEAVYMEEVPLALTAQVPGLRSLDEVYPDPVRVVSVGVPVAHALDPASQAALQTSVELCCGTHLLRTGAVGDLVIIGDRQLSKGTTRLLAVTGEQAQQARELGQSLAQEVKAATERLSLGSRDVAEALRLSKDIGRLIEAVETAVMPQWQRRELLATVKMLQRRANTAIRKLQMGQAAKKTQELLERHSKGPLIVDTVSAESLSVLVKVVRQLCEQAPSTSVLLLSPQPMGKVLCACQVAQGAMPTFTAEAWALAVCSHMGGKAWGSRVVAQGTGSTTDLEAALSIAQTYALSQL
Sequence of UniProt Q9NQ11 (Q9NQ11 whole entry, looked up): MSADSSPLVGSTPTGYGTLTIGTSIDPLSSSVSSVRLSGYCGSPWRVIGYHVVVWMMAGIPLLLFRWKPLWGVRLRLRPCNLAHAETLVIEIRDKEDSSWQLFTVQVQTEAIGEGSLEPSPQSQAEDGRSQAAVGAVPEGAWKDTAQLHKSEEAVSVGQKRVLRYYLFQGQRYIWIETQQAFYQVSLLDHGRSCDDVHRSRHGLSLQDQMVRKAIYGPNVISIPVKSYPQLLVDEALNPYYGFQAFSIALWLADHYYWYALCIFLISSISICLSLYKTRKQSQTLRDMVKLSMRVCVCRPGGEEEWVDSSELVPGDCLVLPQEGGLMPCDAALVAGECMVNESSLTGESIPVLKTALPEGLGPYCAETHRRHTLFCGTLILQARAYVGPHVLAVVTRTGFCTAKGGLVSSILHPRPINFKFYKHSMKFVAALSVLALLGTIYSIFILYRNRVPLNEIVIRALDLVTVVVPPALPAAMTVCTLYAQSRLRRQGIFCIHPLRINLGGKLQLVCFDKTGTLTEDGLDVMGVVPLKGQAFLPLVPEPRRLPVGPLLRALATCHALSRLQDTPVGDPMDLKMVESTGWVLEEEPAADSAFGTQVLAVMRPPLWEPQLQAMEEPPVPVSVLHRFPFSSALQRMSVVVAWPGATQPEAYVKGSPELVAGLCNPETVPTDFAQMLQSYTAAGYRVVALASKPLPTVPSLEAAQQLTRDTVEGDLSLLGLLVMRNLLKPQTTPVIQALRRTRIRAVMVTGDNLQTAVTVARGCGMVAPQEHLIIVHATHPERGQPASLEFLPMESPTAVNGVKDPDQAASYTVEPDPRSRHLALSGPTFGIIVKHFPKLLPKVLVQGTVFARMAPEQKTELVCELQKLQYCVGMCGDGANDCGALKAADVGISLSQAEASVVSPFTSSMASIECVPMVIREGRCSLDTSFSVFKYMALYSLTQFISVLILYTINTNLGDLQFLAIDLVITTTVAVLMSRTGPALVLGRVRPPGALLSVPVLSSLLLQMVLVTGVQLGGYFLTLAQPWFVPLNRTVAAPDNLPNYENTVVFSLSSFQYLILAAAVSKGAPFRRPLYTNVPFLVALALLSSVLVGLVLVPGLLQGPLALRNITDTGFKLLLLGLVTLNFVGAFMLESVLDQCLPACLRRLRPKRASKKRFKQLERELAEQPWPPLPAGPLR
Sequence of UniProt Q9ULC5 (Q9ULC5 whole entry, looked up): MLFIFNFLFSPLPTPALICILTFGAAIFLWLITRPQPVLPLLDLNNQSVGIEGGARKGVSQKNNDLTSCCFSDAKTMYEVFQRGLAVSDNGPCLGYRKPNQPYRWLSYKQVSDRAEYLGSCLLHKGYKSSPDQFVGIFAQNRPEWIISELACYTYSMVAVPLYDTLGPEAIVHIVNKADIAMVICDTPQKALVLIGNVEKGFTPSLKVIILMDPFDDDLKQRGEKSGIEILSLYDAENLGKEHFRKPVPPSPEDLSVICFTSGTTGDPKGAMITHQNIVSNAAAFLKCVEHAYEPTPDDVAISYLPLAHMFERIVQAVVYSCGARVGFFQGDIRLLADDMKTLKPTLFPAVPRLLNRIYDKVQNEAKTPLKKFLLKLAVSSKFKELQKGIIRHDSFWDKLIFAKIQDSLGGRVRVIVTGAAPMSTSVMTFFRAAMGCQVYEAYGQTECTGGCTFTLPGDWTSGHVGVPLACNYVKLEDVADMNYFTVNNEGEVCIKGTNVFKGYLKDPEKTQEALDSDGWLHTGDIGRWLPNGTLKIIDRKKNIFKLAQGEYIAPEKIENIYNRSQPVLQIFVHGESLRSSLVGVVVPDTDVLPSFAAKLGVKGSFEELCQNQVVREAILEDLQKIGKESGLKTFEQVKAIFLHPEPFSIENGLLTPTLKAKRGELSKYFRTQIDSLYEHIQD
Sequence of UniProt Q93084 (Q93084 whole entry, looked up): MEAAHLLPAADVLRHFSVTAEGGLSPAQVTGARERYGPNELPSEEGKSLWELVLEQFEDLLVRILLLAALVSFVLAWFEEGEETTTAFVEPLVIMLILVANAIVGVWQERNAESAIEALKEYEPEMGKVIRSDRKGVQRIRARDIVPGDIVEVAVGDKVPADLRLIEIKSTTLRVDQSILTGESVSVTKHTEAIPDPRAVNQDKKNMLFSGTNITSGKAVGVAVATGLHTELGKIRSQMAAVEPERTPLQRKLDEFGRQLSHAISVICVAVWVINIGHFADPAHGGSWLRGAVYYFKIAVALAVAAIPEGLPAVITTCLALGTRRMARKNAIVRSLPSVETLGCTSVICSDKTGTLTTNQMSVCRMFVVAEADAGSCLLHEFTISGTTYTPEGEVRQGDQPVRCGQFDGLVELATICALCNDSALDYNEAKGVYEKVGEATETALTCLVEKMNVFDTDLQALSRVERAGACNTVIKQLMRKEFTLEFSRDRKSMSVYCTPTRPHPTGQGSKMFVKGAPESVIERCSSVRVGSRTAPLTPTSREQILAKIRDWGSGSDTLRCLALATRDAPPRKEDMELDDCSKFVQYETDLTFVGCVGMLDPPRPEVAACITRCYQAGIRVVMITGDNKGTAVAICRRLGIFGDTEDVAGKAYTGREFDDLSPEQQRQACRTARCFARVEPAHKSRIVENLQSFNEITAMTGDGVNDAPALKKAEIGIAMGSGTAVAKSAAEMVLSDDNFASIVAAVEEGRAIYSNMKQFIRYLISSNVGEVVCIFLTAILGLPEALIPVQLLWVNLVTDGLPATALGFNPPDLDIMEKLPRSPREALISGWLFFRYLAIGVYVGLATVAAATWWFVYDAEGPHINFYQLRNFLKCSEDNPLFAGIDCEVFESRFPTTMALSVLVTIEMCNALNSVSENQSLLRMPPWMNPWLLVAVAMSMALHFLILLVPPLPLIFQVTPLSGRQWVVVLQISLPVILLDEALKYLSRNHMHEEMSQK
Sequence of UniProt Q15057 (Q15057 whole entry, looked up): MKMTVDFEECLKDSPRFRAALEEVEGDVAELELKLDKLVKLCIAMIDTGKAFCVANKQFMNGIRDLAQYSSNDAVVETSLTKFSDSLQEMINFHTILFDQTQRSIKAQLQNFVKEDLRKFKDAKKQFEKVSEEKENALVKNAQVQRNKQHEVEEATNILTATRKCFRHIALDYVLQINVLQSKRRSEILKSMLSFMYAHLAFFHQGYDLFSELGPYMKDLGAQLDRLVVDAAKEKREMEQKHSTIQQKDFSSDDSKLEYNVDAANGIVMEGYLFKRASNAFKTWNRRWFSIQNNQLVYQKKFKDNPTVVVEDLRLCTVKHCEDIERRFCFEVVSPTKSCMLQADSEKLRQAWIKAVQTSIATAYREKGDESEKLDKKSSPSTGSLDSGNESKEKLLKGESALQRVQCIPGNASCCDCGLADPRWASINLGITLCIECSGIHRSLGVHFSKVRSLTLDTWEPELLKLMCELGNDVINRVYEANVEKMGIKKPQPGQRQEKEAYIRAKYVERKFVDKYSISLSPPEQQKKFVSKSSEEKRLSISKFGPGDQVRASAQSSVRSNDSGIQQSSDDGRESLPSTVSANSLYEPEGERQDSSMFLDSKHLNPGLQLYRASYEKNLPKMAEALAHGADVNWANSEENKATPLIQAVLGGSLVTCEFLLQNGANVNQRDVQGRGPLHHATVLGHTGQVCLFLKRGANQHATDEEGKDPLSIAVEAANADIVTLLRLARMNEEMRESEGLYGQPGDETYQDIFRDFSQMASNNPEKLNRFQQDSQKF
Sequence of UniProt P11766 (P11766 whole entry, looked up): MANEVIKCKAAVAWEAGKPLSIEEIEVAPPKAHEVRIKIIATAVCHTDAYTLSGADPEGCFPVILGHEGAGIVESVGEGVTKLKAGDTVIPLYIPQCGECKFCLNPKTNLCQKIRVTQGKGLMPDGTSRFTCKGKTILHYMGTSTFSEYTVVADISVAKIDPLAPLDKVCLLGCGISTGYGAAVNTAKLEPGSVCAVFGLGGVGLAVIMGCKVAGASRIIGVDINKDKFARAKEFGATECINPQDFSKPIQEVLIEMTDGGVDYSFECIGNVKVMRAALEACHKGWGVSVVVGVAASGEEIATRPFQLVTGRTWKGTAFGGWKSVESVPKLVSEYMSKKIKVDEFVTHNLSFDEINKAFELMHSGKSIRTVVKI

Target	log2 fold change [1]	log2 fold change (filanesib)	log2 fold change (zotarolimus)	log2 fold change (idasanutlin)	log2 fold change (alisertib)	log2 fold change [2]	log2 fold change (gefitinib)	log2 fold change [3]	log2 fold change (lapatinib)	log2 fold change (pictilisib)	log2 fold change [4]	log2 fold change (crizotinib)	log2 fold change [5]	log2 fold change [6]	log2 fold change (duvelisib)	log2 fold change (gandotinib)	log2 fold change (tozasertib)	log2 fold change [7]	log2 fold change (doramapimod)	log2 fold change (ispinesib)
ATP6V0A1 isoform 3 (UniProt Q93050)	0.021	-0.105	0.073	0.112	0.027	-0.298	-0.18	-0.21	0.033	-0.284	-0.041	-0.349	-0.27	0.225	-0.093	0.094	0.073	0.144	0.152	-0.446 (active)
ANKRD29 (UniProt Q8N6D5)	0.339	-0.122	0.011	-0.077	-0.044	0.279	-0.066	-0.08	-0.126	0.177	0.125	0.019	0.042	-0.043	0.139	0.185	-0.072	0.017	0.097	-0.055
AHCYL1 (UniProt O43865)	0.015	-0.05	-0.017	-0.056	-0.087	0.046	0.029	0.093	0.014	0.126	0.097	0.018	0.038	0.02	-0.005	0.02	0.007	-0.036	-0.045	-0.015
ACAP2 (UniProt Q15057)	-0.001	0.119	0.01	-0.047	0.011	0.283 (active)	0.02	0.014	0.015	-0.059	0.032	0.033	0.069	0.023	0.023	-0.07	0.026	0.047	-0.059	0.002
BPHL (UniProt Q86WA6)	-0.118	-0.018	0.017	-0.007	0.004	0.081	0.049	-0.056	-0.033	0.033	0.02	-0.036	0.008	-0.059	0.024	0.05	0.192	-0.01	0.004	0.01
AARS2 (UniProt Q5JTZ9)	-0.053	-0.159	0.029	-0.107	0.016	-0.012	-0.002	0.047	-0.005	0.06	0.017	-0.04	0.138	-0.03	0.053	-0.058	-0.039	0.036	0.026	-0.223 (active)
ACSL5 isoform 3 (UniProt Q9ULC5)	-0.023	-0.118	0.073	-0.148	-0.009	-0.259	0.068	0.074	0.074	0.065	-0.014	-0.146	0.11	0.009	-0.024	0.021	-0.076	-0.033	0.059	-0.316
ATP13A2 (UniProt Q9NQ11)	0.053	-0.134	0.023	0.027	-0.143	0.019	-0.005	0.053	-0.005	0.066	-0.012	-0.214	0.031	0.008	0.105	0.01	-0.006	0.018	0.025	-0.363 (active)
B4GALT1 (UniProt P15291)	-0.04	0.014	0.067	0	0.051	-0.037	0.022	0.021	0.042	0.128	-0.007	-0.479 (active)	-0.031	-0.124	0.035	0.161	0.014	0.049	0.071	-0.066
ATP2A3 isoform 2 (UniProt Q93084)	-0.016	-0.118	-0.009	-0.027	-0.082	-0.004	-0.029	0.02	-0.002	0.027	-0.003	0.084	-0.048	-0.022	0.025	-0.068	-0.036	-0.025	-0.023	-0.091
BAP1 (UniProt Q92560)	0.032	0.111	0.046	0.164	-0.112	-0.006	-0.055	-0.024	0.119	0.062	0.07	-0.078	0	0.126	-0.089	0.076	0.079	0.085	0.112	-0.043
ASNS (UniProt P08243)	0.027	-0.073	-0.002	-0.021	-0.027	0.02	-0.032	0.034	-0.017	0.019	0.003	-0.015	0.044	-0.045	0.025	0.002	-0.018	-0.016	-0.026	0.031
ALG5 (UniProt Q9Y673)	0	-0.054	0.039	-0.139	0.675	0.095	0.023	0.013	0.046	0.075	0.005	-0.045	0.06	-0.065	0.11	-0.084	-0.046	0.045	-0.032	0.001
ADH5 (UniProt P11766)	-0.002	-0.053	0.008	-0.037	-0.039	0.011	-0.007	0.058	-0.03	0	-0.021	0.033	0.032	-0.033	-0.002	-0.014	-0.003	-0.031	-0.033	-0.003
BAIAP2 (UniProt Q9UQB8)	0.014	-0.029	-0.016	-0.003	0.008	-0.131	-0.026	-0.024	0.036	0	0.023	-0.115	0	-0.039	0.014	-0.053	-0.061	0.08	0.086	-0.057
BCAP29 isoform 2 (UniProt Q9UHQ4)	-0.033	-0.047	-0.022	0.027	-0.023	-0.1	0.035	0.035	-0.009	-0.027	-0.015	-0.028	0.061	-0.005	-0.006	0.037	-0.019	-0.079	-0.024	-0.245 (active)
